According to PubChem BioAssay AID1259421 (Broad Institute, 2018):
Several values for one entry are separate records, joined by “and”; a condition that tells them apart may be missing. Equal entries are not always repeated. The whole screen tested about 6,400 compounds, of which about 610 (9.5%) were called active. The sample holds actives, similar compounds and a random draw of the others, so the mix is not that of the screen. Rule as the data show it: active = activity change below about -70%; inconclusive = no clear call, values can overlap the other calls; inactive = above that. Where a structure was tested more than once in an assay, its records may differ in their call.

Assay: Toxoplasma gondii ME49Luc growth in HeLa cells, luciferase, no IFN-y, primary screen (AID 1259421)
Settings: T. gondii ME49Luc in HeLa, 72 h, stronger effect = lower value, concentration not given here

SMILES | activity change, negative = inhibition
Cc1ncc(NC(=O)c2ccc(CN3CCN(C)CC3)c(C(F)(F)F)c2)cc1Nc1nccc(-c2cccnc2)n1 | -77.9% (active)
Cc1ccc2c(c1)C(=O)[C@]1(O)CCN(c3ccccc3)C1=N2 | 7.51% (inactive)
CS(=O)(=O)c1ccc(-c2cc(Br)sc2-c2ccc(F)cc2)cc1 | 22.9% (inactive) and 24.6% (inactive)
NC(N)=NCCNS(=O)(=O)c1cccc2cnccc12 | 0.419% (inactive) and 15.9% (inactive)
CC[C@H](C)[C@H]1O[C@]2(CC[C@@H]1C)C[C@@H]1C[C@@H](C/C=C(\C)[C@@H](O[C@H]3C[C@H](OC)[C@@H](O[C@H]4C[C@H](OC)[C@@H](O)[C@H](C)O4)[C@H](C)O3)[C@@H](C)/C=C/C=C3\CO[C@@H]4[C@H](O)C(C)=C[C@@H](C(=O)O1)[C@]34O)O2 | -65% (inactive) and -79.5% (active)
CCN(CC)S(=O)(=O)c1ccc(C(=O)O)cc1 | -0.641% (inactive) and 12.4% (inactive)
Cc1cc(Nc2cc(N3CCN(C)CC3)nc(Sc3ccc(NC(=O)C4CC4)cc3)n2)n[nH]1 | -15.4% (inactive) and -14.2% (inactive) and -8.95% (inactive)
CC1(C)C2CC[C@]3(C)[C@H](C(=O)C=C4[C@@H]5C[C@@](C)(C(=O)O)CC[C@]5(C)CC[C@]43C)[C@@]2(C)CC[C@@H]1OC(=O)CCC(=O)O (some centres not stated) | 6.15% (inactive) and 3.75% (inactive)
NC(Cn1ccc(=O)n(Cc2ccccc2C(=O)O)c1=O)C(=O)O (configuration not stated) | 7.15% (inactive)
Cn1cc(CNCC2CCN(c3ncc(C(=O)NO)cn3)CC2)c2ccccc21 | -88.1% (active)
NCCCCCC(O)(P(=O)(O)O)P(=O)(O)O | 13% (inactive)
C[C@@H]1CN(Cc2ccc(F)cc2)[C@@H](C)CN1C(=O)c1cc2c(C(=O)C(=O)N(C)C)cn(C)c2cc1Cl | -1.84% (inactive)
CS(=O)c1ccc(-c2nc(-c3ccc(F)cc3)c(-c3ccncc3)[nH]2)cc1 (configuration not stated) | -85.1% (active) and -89.6% (active)
OCC1OC(n2cnc3c(NC4CCCC4)nc(Cl)nc32)C(O)C1O (configuration not stated) | -5.92% (inactive)
O=C(NCCc1ccc(O)c(O)c1)C12CC3CC(CC(C3)C1)C2 | 1.2% (inactive)
CC(=O)N[C@H]1[C@H]([C@H](O)[C@H](O)CO)O[C@](O)(C(=O)O)C[C@@H]1O | 19.2% (inactive)
COc1cc(OC)cc(OC)c1 | 10% (inactive)
CC(N)=NCCCC[C@H](N)C(=O)O | 11.5% (inactive)
Cc1cn(C2CC(N=[N+]=[N-])C(CO)O2)c(=O)[nH]c1=O (configuration not stated) | 10.1% (inactive)
OC(c1ccccc1)(c1ccccc1)C12CC[N+](CCOCc3ccccc3)(CC1)CC2 | 13.9% (inactive)
O=C1Cc2cc(Cl)ccc2N1 | 8.1% (inactive)
Cc1cc(C)c(Nc2ccnc(Nc3ccc(C#N)cc3)n2)c(C)c1 | -44.9% (inactive)
C[C@H]1CN(C[C@H](Cc2ccccc2)C(=O)NCC(=O)O)CC[C@@]1(C)c1cccc(O)c1 | 4.96% (inactive)
Cc1nnsc1C(=O)Nc1ccc(-n2nc(C(F)(F)F)cc2C(F)(F)F)cc1 | -80% (active)
N#C/C(=C\c1ccc(O)c(O)c1)C(N)=O | 16.2% (inactive) and 6.7% (inactive)
COc1cc2ncn(-c3cc(OCc4ccccc4C(F)(F)F)c(C(N)=O)s3)c2cc1OC | -75.1% (active)

SMILES | activity change, negative = inhibition
CCOC(=O)C1=CC2(CC)CCCN3CCc4c(n1c1ccccc41)C32 (configuration not stated) | 23.3% (inactive)
C[C@H](CCC(=O)O)[C@@H]1CC[C@H]2[C@@H]3CC[C@@H]4C[C@H](O)CC[C@]4(C)[C@H]3CC[C@@]21C | 11.8% (inactive)
COc1c(N2C[C@@H]3CCCN[C@@H]3C2)c(F)cc2c(=O)c(C(=O)O)cn(C3CC3)c12 | -7.38% (inactive)
CCNC(=O)CCC/C=C\C[C@@H]1[C@@H](/C=C/C(O)CCc2ccccc2)[C@H](O)C[C@@H]1O (some centres not stated) | 8.47% (inactive)
C[N+](C)(CCOc1ccccc1)Cc1ccccc1 | 13.6% (inactive)
O=C(O)c1cc2occc2[nH]1 | 12% (inactive)
CCCS(=O)c1ccc2nc(NC(=O)OC)[nH]c2c1 (configuration not stated) | 18.9% (inactive)
COc1ccc2nc([S@@](=O)Cc3ncc(C)c(OC)c3C)[nH]c2c1 | -6.99% (inactive) and 19.3% (inactive)
CCCCN(Cc1ccc(C(=O)NO)cc1)C(=O)Nc1ccccc1 | -84.4% (active)
Cc1cccc(C)c1NC(=O)CC12CCCN1CCC2 | 13.3% (inactive)
C=CC(=O)Nc1cccc(Oc2nc(Nc3ccc(N4CCN(C)CC4)cc3OC)ncc2Cl)c1 | -35.2% (inactive)
COc1nc2ccc(Br)cc2cc1[C@@H](c1ccccc1)[C@@](O)(CCN(C)C)c1cccc2ccccc12 | 48% (inactive)
N#CC(c1ccnc(OCc2ccc(CN3CCOCC3)cc2)n1)c1nc2ccccc2s1 (configuration not stated) | -29.2% (inactive)
COc1ccc(C(=O)c2ccc(O)cc2)c(O)c1O | -0.363% (inactive)
O=c1[nH]ccc2c(S(=O)(=O)N3CCCNCC3)cccc12 | 13.8% (inactive) and 2.48% (inactive)
O[C@H]([C@H](O)[C@@H]1CO1)[C@H]1CO1 | 5.39% (inactive)
COC(=O)C[C@H]1C(C)(C)C2(O)OC34CC2C(=O)[C@]1(C)C3CC[C@]1(C)C4=CC(=O)O[C@H]1c1ccoc1 (some centres not stated) | -5.47% (inactive)
O=c1[nH]c(-c2ccc(C(F)(F)F)cc2)nc2c1CSCC2 | 29.4% (inactive)
COc1ccc(N2CCOCC2)c2sc(NC(=O)N3CCC(C)(O)CC3)nc12 | 12.2% (inactive)
CC(=O)N[C@H](Cc1c[nH]c2ccccc12)C(=O)OCc1cc(C(F)(F)F)cc(C(F)(F)F)c1 | 6.34% (inactive)
CC(C)C[C@H](NC(=O)[C@@H](NC(=O)c1cccc(-c2ccccc2)n1)[C@@H](C)O)B(O)O | -75.2% (active) and -70.7% (active)
CCn1cnc(C(=O)NC)c1C(=O)NC | 4% (inactive)
COc1ccccc1N1CCN(CCCCNC(=O)c2ccc3ccccc3c2)CC1 | -12.8% (inactive)
COc1cc(N2CCC(N(C)C)CC2)ccc1Nc1ncc(Cl)c(Nc2ccccc2P(C)(C)=O)n1 | -60.2% (inactive)
CC(=O)NC1[C@@H](O)OC(CO)[C@@H](O)[C@H]1O (some centres not stated) | 16% (inactive)
C[C@]12CCC(=O)C=C1CCC1C2[C@@H](O)C[C@@]2(C)C1CC[C@]2(O)C(=O)COC(=O)CCC(=O)O (some centres not stated) | -4.51% (inactive) and -4.05% (inactive)

SMILES | activity change, negative = inhibition
Cc1cc(/C(=C\Nc2ccc(Cl)cc2)C(=O)Nc2ccc(Cl)cc2)on1 | 18.7% (inactive)
Cc1cc(-c2cc(O)ccc2Cl)cc2nnc(Nc3ccc(OCCN4CCCC4)cc3)nc12 | -89.7% (active)
CCn1c(=O)c(-c2ccn[nH]2)cc2c(C)nc(N)nc21 | -57.4% (inactive)
S=c1ccss1 | 1.03% (inactive)
CC(=O)C1C(=O)[C@@H]2[C@H]3c4c[nH]c5cccc(c45)C[C@H]3C(C)(C)N2C1=O (some centres not stated) | -78.3% (active) and -0.858% (inactive)
Nc1nc(=O)n([C@H]2C[C@H](O)[C@@H](CO)O2)cc1F | -94.3% (active)
COc1ccc(Cl)cc1NC(=O)Nc1cc(C)nc2ccccc12 | -81.5% (active) and -81.1% (active)
CC(=O)O[C@@H]1CC2C(C)(C)C(=O)C3OC3[C@]2(C)C2CC[C@@]3(C)[C@H](c4ccoc4)OC(=O)C4OC43[C@@]21C (some centres not stated) | 26.1% (inactive)
CCCC(=O)Oc1ccc2[nH]c(C(=O)c3cc4ccccc4[nH]3)cc2c1 | 5.11% (inactive)
OC[C@@H](O)C(O)[C@@H](O)CO (some centres not stated) | 8.06% (inactive)
Cc1cc(OCCN2CCOCC2)nn1-c1ccc2ccccc2c1 | 13.6% (inactive)
C[C@@H]1CC2C3C[C@H](F)C4=CC(=O)C=C[C@]4(C)[C@@]3(F)[C@@H](O)C[C@]2(C)[C@@]1(O)C(=O)CO (some centres not stated) | 1.95% (inactive)
CCOc1ccn(-c2ccc(F)cc2)c(=O)c1C(=O)Nc1ccc(Oc2ccnc(N)c2Cl)c(F)c1 | 0.966% (inactive)
Cn1c2ccccc2c2c3c(c4c5ccccc5n(CCC#N)c4c21)CNC3=O | -94.9% (active)
CC(=O)O[C@@H]1CC2C(C)(C)C(=O)CC[C@]2(C)C2CC[C@@]3(C)[C@H](c4ccoc4)OC(=O)C4OC43[C@@]21C (some centres not stated) | 21.5% (inactive)
CCC(=O)c1ccc(OCC(O)CN2CCN(c3ccccc3)CC2)cc1 (configuration not stated) | 9.53% (inactive)
S=c1[nH]c2ccccc2s1 | 14.8% (inactive) and 4.19% (inactive)
O=c1ccc2ccc(OCCCCN3CCN(c4cccc5sccc45)CC3)cc2[nH]1 | 10.5% (inactive)
OCCN1C[C@@H](O)[C@@H](O)C(O)C1CO (some centres not stated) | 10.9% (inactive)
OC[C@@H](O)[C@@H](O[C@@H]1O[C@H](CO)[C@H](O)[C@H](O)[C@H]1O)[C@H](O)[C@@H](O)CO | 24% (inactive)
CS(=O)(=O)NC(=O)CCC/C=C\C[C@H]1C(=O)C[C@@H](O)[C@@H]1/C=C/[C@@H](O)COc1ccccc1 | 0.217% (inactive)
CCCC(=O)Nc1cccc(NC(=O)c2ccccc2Br)c1 | 17.4% (inactive)
CCc1cc(C(C)=O)c(O)cc1OCCCCCC(C)(C)c1nn[nH]n1 | 50.8% (inactive) and 31.2% (inactive)
CC(C)C(NS(=O)(=O)c1ccc(-c2ccc(Br)cc2)cc1)C(=O)O (configuration not stated) | 9.87% (inactive)
C[C@]12CCC3c4ccc(O)cc4CCC3C1CC[C@@H]2O (some centres not stated) | -87.4% (active)
